# 14-3-3 PPI = 14-3-3 gamma protein interaction modulation | FP, 14-3-3gamma / TMR-pS259-Raf peptide binding | P61981 | inhibition, % at 40 µM | actives 0.19% (n = 160,000) | AID 422; in the data active = inhibition above about 30%;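 also: 0% = protein plus tracer without compound and 100% = blank with tracer alone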
# Target sequence (P61981 whole entry, looked up): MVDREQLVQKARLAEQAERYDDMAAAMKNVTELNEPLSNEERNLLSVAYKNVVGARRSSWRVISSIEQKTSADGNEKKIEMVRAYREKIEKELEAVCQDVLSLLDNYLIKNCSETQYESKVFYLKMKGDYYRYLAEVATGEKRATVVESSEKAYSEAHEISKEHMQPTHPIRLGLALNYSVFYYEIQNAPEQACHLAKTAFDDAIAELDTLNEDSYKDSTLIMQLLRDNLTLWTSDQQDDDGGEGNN
# Starred values were filed as active, the others as inactive; + = active, no number; ! = not confirmed by another sample. The full list was thinned out, with hits kept by preference.
SMILES,14-3-3 PPI
O=C(Nc1cccnc1)c1cccnc1,0
CCn1cc(C(=O)N2CCc3ccccc32)c(=O)c2cc(S(=O)(=O)N3CCc4ccccc4C3)ccc21,-8
COc1ccccc1NC(=O)c1cc2ccccc2c(C=Nc2ccc(OC(F)F)cc2)c1O,112*
O=C(CCN1C(=O)C2C3C=CC(CC3)C2C1=O)NCc1ccc2c(c1)OCO2 (stereo not given),0
Cc1ccc(C(=O)Nc2ccccc2C(C)C)cc1,4
COc1ccc(S(=O)(=O)NCCC(=O)NCc2cccnc2)cc1,56*
COc1cccc(C=Nc2ccc(-c3nc4cc(C)ccc4s3)cc2)c1O,-52
O=C(Nc1ccc(Cl)cc1)C1C2C=CC3(O2)C1C(=O)N(Cc1cccs1)C3C(=O)NC1CCCCC1 (stereo not given),-1
CC1=C(C(=O)OC2CCCCCC2)C(c2cccs2)C2=C(CCCC2=O)N1 (stereo not given),-7
COC(=O)Cn1c2ccccc2c2nc3ccccc3nc21,-5
CCCOC(=O)C(CC)Sc1ncnc2sc3c(c12)CCCC3 (stereo not given),-11
O=C(CCN1C(=O)c2ccccc2C1=O)NCc1ccccn1,177*
Cc1ccc(NC(=O)C(C)C)cc1,1
CN(c1ccc(Br)cc1)S(=O)(=O)c1ccc2[nH]cc(C(=O)NCc3ccccn3)c(=O)c2c1,147*
COc1ccc(OC)c(S(=O)(=O)Nc2ccc(C(C)=O)cc2)c1,-2
CCOc1cc(C2C3=C(CCCC3=O)N(CC)C3=C2C(=O)CCC3)ccc1O,5
Cc1cccc(N2CCN(C(=O)c3cc4c(=O)oc5ccccc5c4n3C)CC2)c1C,-32
C=CCn1c(SCC(=O)Nc2cc(OC)ccc2OC)nc2sc3c(c2c1=O)CCCC3,-23
Fc1cccc(Nc2ncnc3nc[nH]c23)c1,-9
CC(=O)Oc1c(-c2ccccc2)c2nc3ccccc3nc2c2ccccc12,33*
CCc1ccc(NS(=O)(=O)c2ccc3[nH]cc(C(=O)NCc4ccccc4)c(=O)c3c2)cc1,-15
COc1ccc(C(=O)CSc2nccn2C)cc1OC,-6
O=c1c(-c2ccc3ccccc3n2)cc2ccccc2n1Cc1ccccc1,0
CC(=O)N1CCc2cc(Br)cc(S(=O)(=O)CCC(=O)N3CCN(c4ncccn4)CC3)c21,9
O=C(NCCN1CCOCC1)c1cc(Sc2ccc(F)cc2)nc2ccccc12,-7
SMILES,14-3-3 PPI
COc1cccc(CNC(=O)CCS(=O)(=O)c2ccc3c(c2)CC(C)N3C(C)=O)c1 (stereo not given),0
COc1ccc(C(=O)Nc2nnc(C(C)C)s2)c(OC)c1,-3
CCCCc1nc(-c2ccc(Br)cc2)no1,6
Fc1ccccc1C1C=C(c2cccnc2)Nc2nc3ccccc3n21 (stereo not given),47*
Cc1c(N)cccc1-c1nc2ccccc2s1,3
CC(C)NC(=O)c1ccc2c(=O)n(Cc3ccc(Cl)cc3)c(=S)[nH]c2c1,1
Cc1cccn2c(=O)c3cc(C(=O)NC(C)c4ccccc4)c(=N)n(C4CCCCC4)c3nc12 (stereo not given),1
CC(C)(C)NC(=O)CSc1nsc(SCC(=O)NC(C)(C)C)c1C#N,-1
O=C(NCC1CCCO1)C1CCC(CNS(=O)(=O)c2ccc(F)cc2)CC1 (stereo not given),11
O=C1c2cccnc2C(=O)N1c1nccs1,-3
COC(=O)c1c(NC(=O)c2ccc(S(=O)(=O)N3CCOCC3)cc2)sc2c1CC(C)(C)NC2(C)C,-1
O=C(CSCC(=O)N1CCCc2ccccc21)Nc1ccccc1,2
COc1cccc(NC(=O)CN(c2ccccc2OC)S(C)(=O)=O)c1,-1
O=c1nc2sc3[nH]c(=O)sc3cc-2s1,150*
COc1cccc(-c2ccc3c(N)c(C(=O)c4ccc(Cl)cc4)sc3n2)c1,-3
CCn1c2ccccc2c2nc3cc4ccccc4cc3nc21,116*
O=C(CN(Cc1ccccc1)S(=O)(=O)c1ccccc1)NCc1ccncc1,33*
O=C(Nc1ccc(Cl)cc1[N+](=O)[O-])c1ccco1,-3
Cc1c(C(=O)NCc2ccccc2)oc2ccc(S(=O)(=O)N3CCC(C)CC3)cc12,-7
CC(=O)N1CC=C2C(C#N)=C(N)C(C#N)(C#N)[C@H](c3ccoc3)[C@H]2C1,-8
Cc1cccc(NC(=O)CCN2C(=S)NC(C)(C)CC2C)c1C (stereo not given),4
CC1=C(C(=O)OCc2ccccc2)C(c2cccc([N+](=O)[O-])c2)NC(=O)N1 (stereo not given),-6
CC(C)(C)n1cnc2cc(NCc3ccncc3)ccc21,6
COc1ccc(-n2nc3c(c2NC(=O)c2ccc(S(=O)(=O)N4CCCC4)cc2)CS(=O)(=O)C3)cc1,-2
Cc1c(C(=O)NCc2ccccn2)oc2ccc(S(=O)(=O)N3CC(C)CC(C)C3)cc12 (stereo not given),-1
SMILES,14-3-3 PPI
O=C1c2ccccc2C(=O)c2cc(Br)ccc21,-6
C=CCN(CC=C)C(=O)C[n+]1ccc(C(N)=O)cc1,40*
Cc1cc(=O)oc2c(CN3CCCCC3)c(O)c(Cl)cc12,-7
O=C1c2ccccc2-c2c(NC3CCCCC3)c(=O)[nH]c3cccc1c23,+
Cc1cc2c(N)cccc2nn1,44*
O=C(Nc1cccc(C(F)(F)F)c1)c1ccc(NC(=O)c2cccc(Br)c2)cc1,-15
O=C(Nc1cccc(C(F)(F)F)c1)c1ccc(Br)c([N+](=O)[O-])c1,73*
O=c1cc(CNC2CCCCC2)c2ccccc2[nH]1,-10
O=C(NCc1cccs1)c1cccc(N2C(=O)C3C4C=CC(C4)C3C2=O)c1 (stereo not given),0
CC(C)NC(=O)N1CCOCCOCCN(C(=O)NC(C)C)CCOCCOCC1,4
CC1CCN(C(=O)c2c[nH]c3ccc(S(=O)(=O)N4CCCCC4c4cccnc4)cc3c2=O)CC1 (stereo not given),-1
Cc1cc(=O)oc2c(CN3CCC(C)CC3)c(O)c(Cl)cc12,60*
COc1cc(C=Nc2ccc(N(C)C(C)=O)cc2)ccc1OC(C)=O,3
N#Cc1c(-c2ccccc2)nc(N2CCCCC2)[nH]c1=O,-1
COc1ccc(C(=O)NCCn2cc(SC(C)c3ccccc3)c3ccccc32)cc1 (stereo not given),2
C=CCN(c1ccccc1)S(=O)(=O)c1ccc2[nH]cc(C(=O)NCc3ccccn3)c(=O)c2c1,0
COc1cc(C2Nc3ccc4ncccc4c3C3=C2C(=O)CCC3)ccc1OC(=O)CCOc1ccc(C)cc1 (stereo not given),12
COC(=O)c1ccccc1NC1=CC(=NS(=O)(=O)c2ccccc2)c2ccccc2C1=O,-83
Cc1cc(NS(=O)(=O)c2ccc3ccccc3c2)c(O)cc1-n1nc2ccccc2n1,5
CCOC(=O)C1=C(C)NC(C)=C(C(=O)OC)C1c1cccc([N+](=O)[O-])c1 (stereo not given),0
CCOC(=O)SC1=N/C(=C\c2ccc(N(C)C)cc2)C(=O)S1,-63
O=C(Nc1ccccc1Cl)c1ccc(C(F)(F)F)cc1,2
COc1cc(-c2nc3ccccc3c(=O)n2CC(=O)Nc2cccc(C(F)(F)F)c2)cc(OC)c1OC,0
O=C(O)c1c[nH]c2ccc(S(=O)(=O)N3CCCCC3c3cccnc3)cc2c1=O (stereo not given),57*
CN1C(=O)C(O)(CC(=O)c2ccc([N+](=O)[O-])cc2)c2ccccc21 (stereo not given),1
Cc1ccccc1Nc1nc(-c2ccc(NC(=O)c3ccccc3)cc2)cs1,-44
O=[N+]([O-])c1cc(C(F)(F)F)ccc1N1CCc2ccccc21,-7
O=c1[nH]c2ccc(S(=O)(=O)N3CCN(c4ccc(F)cc4)CC3)cc2[nH]c1=O,-8
CCSc1nnc2c(n1)OC(c1ccc(C)cc1)Nc1ccccc1-2 (stereo not given),5
Cc1c(C(=O)Nc2cccc(C(F)(F)F)c2)cccc1[N+](=O)[O-],-3
